Experimental data published in PubChem BioAssay (NCATS).
Where “and” joins values, the source holds several entries; their conditions need not be identical. Identical values can stand only once. Records with an inconclusive call do not appear. Entries that show only a call come without a potency. A number with no mark means an inactive call. Calls of active or inactive are those of the source. The call rests on the fitted dose curve; in most records, active means well fitted curve in the direction sought with a large enough effect; inconclusive means small, poorly fitted or top-dose-only effect, or another doubt; inactive means no such curve, though single readings can be large; an effect the other way counts as inactive or inconclusive. Non-standard residues stand in square brackets, D forms with d. Residues, ends and D or L forms follow the SMILES beside them. *: point of attachment. Sta = CC(C)C[C@H](N)[C@@H](O)CC(=O)O; Isovaleryl = CC(C)CC(=O)*

Key:
[1] = molecular target: Cellular tumor antigen p53 (Homo sapiens) (UniProt P04637); test: Primary qHTS for small molecule compounds that upregulate eGFP-tagged delta133p53alpha (in N-terminal) cells. (AID 2060322); conditions: NCI-H358 eGFP-delta133p53alpha fluorescence, 24 h; activation: hits give high values; further: nearly all actives have a fitted effect of over 75% in size;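 on activation: cells pre-induced with doxycycline then dosed without doxycycline; series mostly up to about 56 µM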
In short: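 NCI-H358 cells pre-induced 24 h with 10 ng/ml doxycycline for eGFP-delta133p53alpha, plated dox-free and exposed 24 h at 37C to titrated compounds. Fixed, Hoechst-stained; gated GFP peak intensity by laser scanning cytometry, normalized to DMSO (0%) and 57.5 uM 5-azacytidine (100%).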

[2] = BET inhibitor-based combinations targeting novel dependencies in MECOM-rearranged (r) AML: SET-2 cell line (AID 2202231); conditions: SET-2 AML cells viability, CellTiter-Glo luminescence, 48 h; viability: hits give low values, concentration not given here; further: nearly all actives have a fitted effect of over 35% in size
In short: (§1)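 500 cells/well; 11-pt dose curve; 48 h, standard incubator; CellTiter-Glo luminescence after 15 min RT; DMSO/empty-well normalization; AUC plus Z-AUC (mean-centered within each line).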

[3] = BET inhibitor-based combinations targeting novel dependencies in MECOM-rearranged (r) AML: OCI-AML3 cell line (AID 2202232); conditions: Potency: OCI-AML3 viability; further: nearly all actives have a fitted effect of over 35% in size; on viability (% of control): series mostly up to about 46 µM
In short: as §1

[4] = BET inhibitor-based combinations targeting novel dependencies in MECOM-rearranged (r) AML: MV-4-11 cell line (AID 2202233); further: nearly all actives have a fitted effect of over 45% in size
In short: (§2)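 Cells were plated at 500 per well and exposed to each drug across an 11-point dose range for 48 hr at standard incubator conditions. Viability was read by CellTiter-Glo luminescence, and activity was expressed as AUC and per-cell-line Z-transformed AUC.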

[5] = BET inhibitor-based combinations targeting novel dependencies in MECOM-rearranged (r) AML: HNT-34 cell line (AID 2202234); further: nearly all actives have a fitted effect of over 35% in size
In short: as §2

[6] = BET inhibitor-based combinations targeting novel dependencies in MECOM-rearranged (r) AML: UCSD-AML1 cell line (AID 2202235); further: nearly all actives have a fitted effect of over 40% in size; on viability (% of control): series mostly up to about 46 µM
In short: as §2

[7] = BET inhibitor-based combinations targeting novel dependencies in MECOM-rearranged (r) AML: AML-191 cell line (AID 2202236; further: nearly all actives have a fitted effect of over 35% in size)
In short: as §1

[8] = BET inhibitor-based combinations targeting novel dependencies in MECOM-rearranged (r) AML: AML-194 cell line (AID 2202237; further: nearly all actives have a fitted effect of over 40% in size)
In short: as §1
Potency means the concentration at half of the fitted maximal effect.

Chain of Cellular tumor antigen p53 (Homo sapiens) (P04637 whole entry, looked up): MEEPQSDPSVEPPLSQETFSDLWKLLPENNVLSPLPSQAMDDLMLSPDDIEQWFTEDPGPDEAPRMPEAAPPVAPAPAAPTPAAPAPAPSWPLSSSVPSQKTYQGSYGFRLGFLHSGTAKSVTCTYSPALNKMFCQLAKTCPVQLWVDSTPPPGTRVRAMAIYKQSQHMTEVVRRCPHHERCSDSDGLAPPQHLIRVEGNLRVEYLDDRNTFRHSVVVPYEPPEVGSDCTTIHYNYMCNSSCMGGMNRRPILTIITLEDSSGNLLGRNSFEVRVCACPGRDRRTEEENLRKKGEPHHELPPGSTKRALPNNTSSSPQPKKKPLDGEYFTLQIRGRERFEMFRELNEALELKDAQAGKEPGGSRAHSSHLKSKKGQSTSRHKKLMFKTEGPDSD

CCCN[C@H]1CCc2nc(N)sc2C1
activation [1]: 9.21% and 7.7% | viability [2]: 116% | Potency [3]: inactive | Potency [4]: 934 nM (active) | Potency [5]: inactive | Potency [6]: inactive | Potency [7]: inactive | Potency [8]: inactive

CC(=O)SC[C@@H](C)C(=O)N1CCC[C@H]1C(=O)N[C@@H](Cc1ccccc1)C(=O)O
activation [1]: -26.8% | viability [2]: 115% | Potency [3]: inactive | Potency [4]: inactive | Potency [5]: inactive | Potency [6]: inactive | Potency [7]: inactive | Potency [8]: inactive

Oc1ccc(-c2ccc(-c3cc(Nc4cccc(CNC5CC5)c4)n[nH]3)cc2)c(O)c1
Potency [1]: 43.2 µM (active) | Potency [2]: 7.42 µM (active) | Potency [3]: 1860 nM (active) | Potency [4]: 1180 nM (active) | Potency [5]: 3.72 µM (active) | Potency [6]: 2.35 µM (active) | Potency [7]: 2.95 µM (active) | Potency [8]: 3.72 µM (active)

CC(=O)[C@H]1CC[C@H]2[C@@H]3CC=C4C[C@@H](O)CC[C@]4(C)[C@H]3CC[C@]12C
activation [1]: -3.95% and -16.2% | viability [2]: 112% | Potency [3]: inactive | Potency [4]: inactive | Potency [5]: inactive | Potency [6]: inactive | Potency [7]: inactive | Potency [8]: inactive

CCOC(=O)C=C[C@H](C[C@@H]1CCNC1=O)NC(=O)[C@@H](CC(=O)[C@@H](NC(=O)c1cc(C)on1)C(C)C)Cc1ccc(F)cc1
activation [1]: 17.3% | viability [2]: 120% | Potency [3]: inactive | Potency [4]: inactive | Potency [5]: inactive | Potency [6]: inactive | Potency [7]: inactive | Potency [8]: inactive

O=S(=O)(O)CCSSCCS(=O)(=O)O
activation [1]: -2.01% | viability [2]: 104% | Potency [3]: inactive | Potency [4]: inactive | Potency [5]: inactive | Potency [6]: inactive | Potency [7]: inactive | Potency [8]: inactive

O=C(O)c1cc(=O)[nH]c(=O)[nH]1
activation [1]: 15.1% and 14.7% | viability [2]: 111% | Potency [3]: inactive | Potency [4]: inactive | Potency [5]: inactive | Potency [6]: inactive | Potency [7]: inactive | Potency [8]: inactive

Nc1cc(C(Cl)=C(Cl)Cl)c(S(N)(=O)=O)cc1S(N)(=O)=O
activation [1]: 44.6% | viability [2]: 111% | Potency [3]: inactive | Potency [4]: inactive | Potency [5]: inactive | Potency [6]: inactive | Potency [7]: inactive | Potency [8]: inactive

CNC[C@H](O)[C@@H](O)[C@H](O)[C@H](O)CO
activation [1]: -10% | viability [2]: 121% | Potency [3]: inactive | Potency [4]: inactive | Potency [5]: inactive | Potency [6]: inactive | Potency [7]: inactive | Potency [8]: inactive

COC(=O)[C@H](Cc1ccccc1)NC(=O)[C@@H](N)CC(=O)O (H-Asp-Phe-OMe)
activation [1]: -35.6% and -14.3% | viability [2]: 112% | Potency [3]: inactive | Potency [4]: inactive | Potency [5]: inactive | Potency [6]: inactive | Potency [7]: inactive | Potency [8]: inactive

O=C(O)C(=O)Nc1cccc(-c2nn[nH]n2)c1
activation [1]: -3.95% | viability [2]: 121% | Potency [3]: inactive | Potency [4]: inactive | Potency [5]: inactive | Potency [6]: inactive | Potency [7]: inactive | Potency [8]: inactive

Cn1cnc(=N)c2[nH]cnc21
activation [1]: 10.7% | viability [2]: 111% | Potency [3]: inactive | Potency [4]: inactive | Potency [5]: inactive | Potency [6]: inactive | Potency [7]: inactive | Potency [8]: inactive

CC(C)CC(=O)N[C@H](C(=O)N[C@H](C(=O)N[C@@H](CC(C)C)[C@@H](O)CC(=O)N[C@@H](C)C(=O)N[C@@H](CC(C)C)[C@@H](O)CC(=O)O)C(C)C)C(C)C (Isovaleryl-VV[Sta]A[Sta]-OH)
activation [1]: -1.4% | viability [2]: 117% | Potency [3]: inactive | Potency [4]: inactive | Potency [5]: inactive | Potency [6]: inactive | Potency [7]: inactive | Potency [8]: inactive

COc1cccc2c1C(=O)c1c(O)c3c(c(O)c1C2=O)C[C@@](O)(C(=O)CO)C[C@@H]3O[C@H]1C[C@H](N)[C@@H](O)[C@H](C)O1
activation [1]: -26.9% | Potency [2]: 1.18 µM (active) | Potency [3]: 148 nM (active) | Potency [4]: 37.2 nM (active) | Potency [5]: 0.263 µM (active) | Potency [6]: 0.132 µM (active) | Potency [7]: 0.372 µM (active) | Potency [8]: 0.417 µM (active)

O=P(O)(O)C(O)(Cn1ccnc1)P(=O)(O)O
activation [1]: -20.1% | viability [2]: 112% | viability (% of control) [3]: 121% [at 5.12 µM] | viability, % of control [4]: 141% [at 5.12 µM] | viability (% of control) [5]: 108% [at 5.12 µM] | viability (% of control) [6]: 117% [at 5.12 µM] | viability (% of control) [7]: 112% [at 5.12 µM] | viability (% of control) [8]: 119% [at 5.12 µM]

O=C(CN1C(=O)C2(CCCC2)NC[C@H]1c1cc(F)cc(F)c1)Nc1ccc2c(c1)C[C@@]1(C2)C(=O)Nc2ncccc21
activation [1]: 22.6% | viability [2]: 98.8% | Potency [3]: inactive | Potency [4]: inactive | Potency [5]: inactive | Potency [6]: inactive | Potency [7]: inactive | Potency [8]: inactive

CC(C)(CO)[C@@H](O)C(=O)NCCC(=O)O
activation [1]: -14.4% | viability [2]: 117% | Potency [3]: inactive | Potency [4]: inactive | Potency [5]: inactive | Potency [6]: inactive | Potency [7]: inactive | Potency [8]: inactive

Cc1ccsc1C(=CCCN1CCC[C@@H](C(=O)O)C1)c1sccc1C
activation [1]: -19.8% | viability [2]: 112% | Potency [3]: 468 nM (active) | Potency [4]: inactive | Potency [5]: inactive | Potency [6]: inactive | Potency [7]: inactive | Potency [8]: inactive
